A selection: hits, their analogues and other compounds. The true share with any hit is near 18%.
TDP1 inh: blocks human tyrosyl-DNA phosphodiesterase 1; hit rate 0.28% among 350,000; recombinant TDP1, AlphaScreen DNA substrate cleavage; Potency, µM (doses to about 130 µM), without a hit: at the highest dose activity change, negative = inhibition, actives largely listed as inhibitors; Q9NUW8; note: potency is the fitted concentration of half-maximal effect; nearly all actives have a fitted effect of over 40% in size
Target sequence (Q9NUW8 whole entry, looked up): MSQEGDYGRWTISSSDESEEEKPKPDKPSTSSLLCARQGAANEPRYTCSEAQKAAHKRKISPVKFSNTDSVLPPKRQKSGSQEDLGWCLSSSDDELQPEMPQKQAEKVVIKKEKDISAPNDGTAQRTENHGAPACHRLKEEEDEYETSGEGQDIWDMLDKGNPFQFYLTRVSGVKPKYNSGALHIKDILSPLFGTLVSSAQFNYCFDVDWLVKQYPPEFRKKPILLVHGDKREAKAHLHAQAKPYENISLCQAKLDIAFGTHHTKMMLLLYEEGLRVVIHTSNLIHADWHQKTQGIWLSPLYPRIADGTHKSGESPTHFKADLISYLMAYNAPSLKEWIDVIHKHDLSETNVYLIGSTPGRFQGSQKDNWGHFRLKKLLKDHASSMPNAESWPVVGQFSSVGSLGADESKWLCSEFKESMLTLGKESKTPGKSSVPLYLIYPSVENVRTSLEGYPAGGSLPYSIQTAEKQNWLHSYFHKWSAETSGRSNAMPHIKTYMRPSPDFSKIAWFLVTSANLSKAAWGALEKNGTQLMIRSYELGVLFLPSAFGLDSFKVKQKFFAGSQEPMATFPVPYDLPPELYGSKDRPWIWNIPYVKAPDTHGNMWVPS
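Here, a 5' biotin and 3' phosphotyrosine-FITC DNA oligonucleotide reports Tdp1 activity: intact substrate bridges AlphaScreen beads, while cleavage leaves a 3' phosphate and drops signal. All incubations at room temperature.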
TDP1 cell CPT: growth inhibition of DT40 Tdp1-/-;hTDP1 cells with camptothecin (screen for TDP1 inhibitors); chicken DT40 Tdp1-/-;hTDP1 cells + 20 nM CPT, ATP luminescence, 48 h; Potency, µM (highest dose often 46.2 µM), for the others: at the highest dose activity change, negative = growth inhibition, most hits filed as inhibitors; hit rate 12% among 420,000; AID 686979; note: potency is the fitted concentration of half-maximal effect; nearly all actives have a fitted effect of over 55% in size
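Chicken DT40 Tdp1-/- cells complemented with human TDP1, 400 cells/well, exposed to compounds plus 20 nM camptothecin for at least 48 h at 37 C; viability read as ATP content by CellTiter-Glo luminescence.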
IL-1B inflam inh: inflammasome signaling inhibition, IL-1 beta readout; THP-1 LPS/ATP IL-1B secretion, AlphaLISA, 16 h; hits give low values; activity change, % at 57.5 µM; hit rate 4.7% among 360,000; in the data active = activity change below about -50%; inconclusive = mostly about -30% to -49%
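Secreted IL-1B measured by AlphaLISA bead assay after 16 h compound exposure of THP-1 cells; compounds (final up to 57.5 uM) added 1 h before LPS (250 ng/mL) and ATP (1.25 mM) stimulation; lower signal means less secretion.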
Six1-Eya2 inh: inhibitors of human Six1/Eya2 interaction; Q15475+O00167; activity change, % (no concentration beside the values); AlphaScreen GST-Six1/His-Eya2 binding, biochemical; hits give low values; hit rate 0.56% among 360,000; in the data active = activity change below about -65%; inconclusive = mostly about -30% to -63%
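AlphaScreen with GST-Six1 and His-Eya2 (5X mix: 250 nM and 500 nM), glutathione donor and nickel acceptor beads; buffer 50 mM Tris pH 8.0, 300 mM NaCl, 1 mM TCEP; 1 h at 37 C in the dark.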
CtBP-E1A inh: inhibitors of CtBP/E1A interaction; activity change, % (concentration not given with the values); AID 651724; AlphaScreen GST-E1A/His-CtBP binding, 1536-well; hits give low values; hit rate 0.49% among 340,000; in the data active = activity change below about -65%; inconclusive = mostly about -30% to -63%
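Steps: dispense buffer (Tris pH 8.0, NaCl 300 mM, TCEP 1 mM, BSA, Tween 20); add 5X protein mix (GST-E1A, His-CtBP, 125 nM each); pin 23 nL compound; 2 h at 37 °C, dark; add 5X beads (50 ug/mL); 1 h; read.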
TDP1 cell noCPT: qHTS for Inhibitors of human tyrosyl-DNA phosphodiesterase 1 (TDP1): qHTS in cells in absence of CPT; DT40 Tdp1-/- hTDP1 cells, no CPT, ATP luminescence, 48 h; Potency, µM (top dose mostly 46.2 µM), inactives show at the top dose activity change, negative = growth inhibition, actives largely listed as inhibitors; hit rate 15% among 420,000; AID 686978, 2013; note: potency is the fitted concentration of half-maximal effect; nearly all actives have a fitted effect of over 55% in size
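Luminescent ATP content (CellTiter-Glo) served as the growth readout. Knockout chicken DT40 cells expressing human TDP1 were exposed to compounds without camptothecin for a minimum 48 hr at 37 °C.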
* marks the source's active call; other numbers are inactive results; i = inactive; ? = inconclusive; · = not tested or not shown; [ ] = another dose, or the depositor's remark. Unless noted, calls come from the whole dose curve; as a rule, active = well fitted curve in the direction sought with a large enough effect; inconclusive = small, poorly fitted or top-dose-only effect, or another doubt; inactive = no such curve, though single readings can be large; an effect the other way counts as inactive or inconclusive. % is set by controls: 0 for no effect and ±100 for the full control effect.

SMILES	TDP1 inh	TDP1 cell CPT	IL-1B inflam inh	Six1-Eya2 inh	CtBP-E1A inh	TDP1 cell noCPT
O=C(C1CCCCN1S(=O)(=O)c1ccccc1)N1CCN(Cc2ccccc2)CC1 (centres undefined)	-1%	?	7	-2	6	-26%
COC(=O)[C@]12CCCCC=C1N(Cc1ccc3c(c1)OCO3)C(=O)[C@H](CC(=O)NCCCCc1ccccc1)C2	·	?	-55*	-5	-19	?
O=C(Cn1nnc(-c2ccccc2Cl)n1)Nc1cccc(S(=O)(=O)N2CCCC2)c1	1%	23µM*	?	-19	-5	21µM*
c1ccc(CN2CCN(c3ncnc4c3cnn4-c3ccccc3)CC2)cc1	0%	16µM*	·	·	·	18µM*
NC(=O)C1CCN(C2=C(NS(=O)(=O)c3ccc(Cl)cc3)C(=O)c3ccccc3C2=O)CC1	7%	16µM*	-8	-25	·	?
COc1ccccc1CNC(=O)COC(=O)c1ccccn1	-6%	30%	0	-16	-19	-1%
CCOC(=O)c1sc(-c2ccc(F)cc2)cc1NC(=O)Nc1ccccc1OC	0%	16µM*	i	-8	-23	?
COC(=O)c1c(NC(=O)CN2C(=O)NC3(CCCCC3C)C2=O)sc2c1CCC2 (centres undefined)	-1%	?	-52*	-2	-8	?
O=C(c1c(F)c(F)c(F)c(F)c1F)N(Cc1ccccc1)Cc1ccccc1	-5%	?	-2	36	14	?
CCOc1ccc(NC(=S)N(CCc2c(C)[nH]c3ccccc23)Cc2ccco2)cc1	8%	13µM*	?	-23	-23	?
CC1(C2CC(=O)c3c(O)ccc(O)c3C2)OCCO1 (centres undefined)	·	-29%	-10	0	-20	?
O=C(c1ccco1)N1CCN(C(=O)N2CCOCC2)CC1	-4%	-2%	13	5	4	-12%
Cc1nc(NCC2CCCO2)c2nnn(Cc3ccccc3Cl)c2n1 (centres undefined)	3%	-19%	?	2	2	?
CN1C(=O)c2ccccc2Sc2ccc(NC(=O)NCc3cccc(Cl)c3)cc21	9%	23µM*	·	·	·	23µM*
O=C(N/N=C/c1ccc2ncccc2c1)c1cc(-c2cccs2)nc2ccccc12	·	2.9µM*	30	1	·	3.3µM*
COc1cccc(-c2ccc3c(N)c(C(=O)Nc4ccc(Cl)cc4F)sc3n2)c1	·	-24%	·	·	·	?
Cc1ccc(NC(=O)N2CC3CCCN3c3ccccc32)c(C)c1 (centres undefined)	11%	23µM*	·	·	·	18µM*
CN(CCC#N)c1ccc(/C=C(\C#N)c2ccccn2)cc1	6%	?	-64*	11	-20	?
Cc1cc2cc(CCNC(=O)C(=O)c3c[nH]c4ccccc34)c(=O)[nH]c2cc1C	5%	15µM*	-56*	0	-8	18µM*
O=C(Cn1ccc2ccccc2c1=O)Nc1ccc2c(c1)OCO2	-2%	-4%	4	0	-1	-13%
COC(=O)c1ccc(N2C(c3cccc(OC)c3)=Cc3ccc(F)cc3C2c2c(C)[nH]c3ccccc23)cc1 (centres undefined)	·	23µM*	41	-4	3	?
O=C(Nc1nc2ccccc2n1CCN1CCCC1)C1CCCCC1	10%	-7%	-17	0	0	-5%
COC(=O)[C@@]12CCCN1[C@H](c1ccc(-c3ccc(F)cc3)cc1)[C@H]1C(=O)N(C)C(=O)[C@H]12	-1%	?	6	0	2	?
COc1ccc(NC(=O)CN2C(=O)C(c3ccccc3)=NC23CCCCCC3)cc1	1%	?	-56*	-6	-14	?
COc1ccc(S(=O)(=O)N2CCOCC2)cc1NC(=O)c1c(C)noc1C	·	7%	3	3	4	0%
SMILES	TDP1 inh	TDP1 cell CPT	IL-1B inflam inh	Six1-Eya2 inh	CtBP-E1A inh	TDP1 cell noCPT
CCOc1ccc(C(C#N)N2CCOCC2)cc1OC (centres undefined)	5%	6%	13	5	6	-3%
S=C(NCCc1c[nH]c2ccccc12)NC1CCCC1	4%	33%	27	0	5	-6%
CCc1nnc(NS(=O)(=O)c2ccc(NC(=S)NC(=O)c3ccc(OC)cc3)cc2)s1	0%	4%	2	14	-12	-1%
CCOC(=O)c1ccccc1NC(=O)c1ccc(Cl)c(S(=O)(=O)N2CCOCC2)c1	·	?	-21	9	3	16µM*
Oc1ccc(CNC2CCCCC2)cc1	4%	-15%	1	16	-2	-9%
CC1(C)Cc2ccccc2C(=C(C#N)C#N)N1	2%	5%	0	5	8	0%
CCc1cc(C(=O)N/N=C/c2ccc(OC)cc2)c2ccccc2n1	·	7.3µM*	15	11	-3	3.3µM*
COc1cc(-c2nc3c4ccccc4nc(=S)n3[nH]2)cc(OC)c1OC	·	?	22	7	2	?
COCCNC(=O)NC(=O)COC(=O)C12CC3CC(CC(NC(C)=O)(C3)C1)C2	7%	-15%	23	11	19	3%
C=CCC[C@H](Cc1ccc(F)cc1)C(=O)OC[C@@H](Cc1c[nH]c2ccccc12)NC(=O)[C@H](CC=C)CC(=O)NCCO	4%	21µM*	0	-7	-7	16µM*
O=C(OCC(=O)N(Cc1ccccc1)Cc1ccccc1)c1ccccc1O	-5%	18µM*	26	8	17	?
COc1cc2c(cc1OC)C(c1ccc(C)cc1)NC(=O)C2 (centres undefined)	·	-11%	-61*	-2	-9	1%
COc1ccc(-n2sc3ccccc3c2=O)cc1	·	3.7µM*	-106*	-2	-3	2.9µM*
Cc1ccc(NC(=O)C2CCCN(c3ncnc4onc(C)c34)C2)cc1Cl (centres undefined)	2%	10µM*	·	·	·	16µM*
CCN1CCC(NC(=O)Nc2cccc(C(F)(F)F)c2)CC1	3%	-2%	-15	-4	11	-1%

Compound activity from PubChem BioAssay.
